The whole screen tested about 5,500 compounds, of which about 2,000 (36%) were called active. Not shown: some 18% with an inconclusive outcome. No stated cut-off is given here; in the data, active means normalized growth mostly below about 0.91 (no sharp cut-off); inconclusive means no clear call, values can overlap the other calls; inactive means mostly above about 0.92. The list shows a part of the results.
Assay: chemical genetic growth profiling, strain panel (AID 1159580);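 further: tested at 20 µM; growth read once vehicle control cultures reached saturation at 30 °C; 1 = growth at the plate median or of vehicle wells; lower values mean less growth of the strain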
Conditions: S. cerevisiae deletion strains, growth OD
[1] = locus YAR019C, strain CDC15, active compounds read low
[2] = locus YBL105C, strain PKC1, active compounds read low
[3] = locus YBR135W, strain CKS1, active compounds read low
[4] = locus YBR136W, strain MEC1, active compounds read low
[5] = locus YBR160W, strain CDC28, active compounds read low
[6] = locus YDL017W, strain CDC7, active compounds read low
[7] = locus YDL028C, strain MPS1, active compounds read low
[8] = locus YDL108W, strain KIN28, active compounds read low
[9] = locus YDL132W, strain cdc53, active compounds read low
[10] = locus YDL214C, strain PRR2, active compounds read low
[11] = locus YDR052C, strain DBF4, active compounds read low
[12] = locus YDR054C, strain cdc34, active compounds read low
[13] = locus YDR226W, strain ADK1, active compounds read low
[14] = locus YDR477W, strain SNF1, active compounds read low
[15] = locus YER123W, strain YCK3, active compounds read low
[16] = locus YER133W, strain GLC7, active compounds read low
[17] = locus YFL009W, strain cdc4, active compounds read low
[18] = locus YFL029C, strain CAK1, active compounds read low
[19] = locus YFR003C, strain YPI1, active compounds read low
[20] = locus YFR019W, strain FAB1, active compounds read low
[21] = locus YFR028C, strain CDC14, active compounds read low
[22] = locus YGR040W, strain KSS1, active compounds read low
[23] = locus YGR052W, strain FMP48, active compounds read low
[24] = locus YGR092W, strain DBF2, active compounds read low
[25] = locus YHR030C, strain SLT2, active compounds read low
[26] = locus YHR079C, strain IRE1, active compounds read low
[27] = locus YHR082C, strain KSP1, active compounds read low
[28] = locus YHR205W, strain SCH9, active compounds read low
[29] = locus YIL147C, strain SLN1, active compounds read low
[30] = locus YJL095W, strain BCK1, active compounds read low
[31] = locus YJL128C, strain PBS2, active compounds read low
[32] = locus YJL157C, strain FAR1, active compounds read low
[33] = locus YJR016C, strain ILV3, active compounds read low
[34] = locus YJR066W, strain TOR1 (second series), active compounds read low
[35] = locus YJR066W, strain TOR1, active compounds read low
[36] = locus YKL048C, strain ELM1, active compounds read low
[37] = locus YKL067W, strain YNK1, active compounds read low
[38] = locus YKL101W, strain HSL1, active compounds read low
[39] = locus YKL193C, strain SDS22, active compounds read low
[40] = locus YKL203C, strain TOR2, active compounds read low
[41] = locus YLR113W, strain HOG1, active compounds read low
[42] = locus YLR133W, strain CKI1, active compounds read low
[43] = locus YLR403W, strain SFP1, active compounds read low
[44] = locus YML070W, strain DAK1, active compounds read low
[45] = locus YMR001C, strain CDC5, active compounds read low
[46] = locus YMR205C, strain PFK2 (second series), active compounds read low
[47] = locus YMR277W, strain FCP1, active compounds read low
[48] = locus YNL006W, strain LST8, active compounds read low
[49] = locus YNL020C, strain ARK1, active compounds read low
[50] = locus YNL161W, strain CBK1, active compounds read low
[51] = locus YNL183C, strain NPR1, active compounds read low
[52] = locus YNL207W, strain RIO2, active compounds read low
[53] = locus YNL222W, strain SSU72, active compounds read low
[54] = locus YNL307C, strain MCK1 (second series), active compounds read low
[55] = locus YOL078W, strain AVO1, active compounds read low
[56] = locus YOL136C, strain PFK27, active compounds read low
[57] = locus YOR061W, strain CKA2, active compounds read low
[58] = locus YOR119C, strain RIO1, active compounds read low
[59] = locus YOR231W, strain MKK1, active compounds read low
[60] = locus YOR329C, strain SCD5, active compounds read low
[61] = locus YPL031C, strain PHO85, active compounds read low
[62] = locus YPL153C, strain RAD53, active compounds read low
[63] = locus YPL204W, strain HRR25, active compounds read low
[64] = locus YPL209C, strain IPL1, active compounds read low
[65] = locus YPL256C, strain CLN2, active compounds read low
[66] = locus YPR025C, strain CCL1, active compounds read low
[67] = locus YPR106W, strain ISR1, active compounds read low
[68] = locus YPR111W, strain DBF20, active compounds read low
[69] = strain NNK1, active compounds read low
[70] = strain TSCII, active compounds read low

Measured: normalized growth

COc1ccccc1C(C[N+](=O)[O-])c1c(N)n(C)c(=O)n(C)c1=O (stereo unspecified)
inactive: [1] 0.942 | [2] 0.955 | [3] 0.954 | [4] 0.945 | [5] 0.953 | [6] 0.958 | [7] 0.948 | locus YDL101C, strain DUN1, active compounds read low 0.916 | [8] 0.945 | [9] 0.953 | [11] 0.962 | [12] 0.945 | [13] 0.954 | [17] 0.96 | [18] 0.933 | [19] 0.953 | [21] 0.956 | [29] 0.953 | [31] 0.941 | [33] 0.962 | [39] 0.963 | [45] 0.946 | [47] 0.956 | [48] 0.957 | [50] 0.957 | [52] 0.954 | [53] 0.956 | [55] 0.956 | [57] 0.678 | [60] 0.956 | [64] 0.95 | [66] 0.958 | [67] 0.961 | [68] 0.966 | [69] 0.953 | [70] 0.941
active: [10] 0.583 | [14] 0.555 | [15] 0.374 | [16] 0.602 | [20] 0.263 | [22] 0.643 | [23] 0.512 | [24] 0.443 | [25] 0.302 | [26] 0.401 | [27] 0.559 | [28] 0.21 | [30] 0.33 | [32] 0.593 | [34] 0.133 | [35] 0.369 | [36] 0.654 | [37] 0.612 | [38] 0.621 | [40] 0.61 | [41] 0.382 | [42] 0.616 | [43] 0.49 | [44] 0.527 | [46] 0.679 | [49] 0.688 | [51] 0.381 | [54] 0.151 | [56] 0.485 | [58] 0.641 | [59] 0.468 | [61] 0.467 | [62] 0.546 | [63] 0.603 | [65] 0.348

COc1ccccc1N1CCN(CCCNc2c(C)c(=O)n(C)c(=O)n2C)CC1
inactive: locus YAL013W, strain DEP1, active compounds read low 1.02 | locus YAL040C, strain CLN3, active compounds read low 0.984 | locus YCL061C, strain MRC1 (second series), active compounds read low 0.998 | locus YDR150W, strain NUM1, active compounds read low 1 | locus YDR363W, strain ESC2, active compounds read low 1.01 | locus YER002W, strain NOP16, active compounds read low 0.999 | locus YGR229C, strain SMI1, active compounds read low 1.04 | locus YJR075W, strain HOC1, active compounds read low 1.01 | locus YMR307W, strain GAS1, active compounds read low 1.02 | locus YNL128W, strain TEP1, active compounds read low 1 | locus YNL175C, strain NOP13, active compounds read low 0.976 | locus YNL197C, strain WHI3, active compounds read low 0.985 | locus YNL224C, strain SQS1, active compounds read low 0.995 | locus YNL322C, strain KRE1, active compounds read low 0.987 | locus YOR083W, strain WHI5 (second series), active compounds read low 0.978

CC1(C)C/C(=N/Nc2ccc(C(F)(F)F)cc2)c2cc(C(C)(C)C)c(O)c(O)c2O1
inactive: [1] 0.989 | [2] 0.978 | [3] 0.977 | [4] 0.978 | [5] 0.976 | [6] 0.976 | [7] 0.96 | [8] 0.976 | [9] 0.977 | [11] 0.975 | [12] 0.968 | [13] 0.988 | [16] 0.896 | [17] 0.979 | [18] 0.978 | [19] 0.981 | [21] 0.98 | [29] 0.975 | [32] 0.896 | [33] 0.991 | [39] 0.973 | [40] 0.731 | [43] 0.865 | [45] 0.98 | [47] 0.977 | [48] 0.975 | [50] 0.976 | [52] 0.976 | [53] 0.995 | [55] 0.975 | [60] 0.983 | [64] 0.983 | [66] 0.981 | [70] 0.986
active: [10] 0.481 | [14] 0.6 | [15] 0.375 | [20] 0.436 | [22] 0.635 | [23] 0.347 | [24] 0.214 | [25] 0.246 | [26] 0.29 | [27] 0.314 | [28] 0.0779 | [30] 0.283 | [31] 0.129 | [34] 0.355 | [35] 0.36 | [36] 0.275 | [37] 0.532 | [38] 0.204 | [41] 0.199 | [42] 0.419 | [44] 0.426 | [46] 0.364 | [49] 0.375 | [51] 0.302 | [54] 0.116 | [56] 0.427 | [57] 0.243 | [58] 0.534 | [59] 0.277 | [61] 0.576 | [62] 0.436 | [63] 0.535 | [65] 0.243 | [67] 0.421 | [68] 0.319 | [69] 0.434
